# PPARg SRC1 recr: PPARgamma agonists recruiting SRC-1 coactivator, primary screen, biochemical; Peroxisome proliferator-activated receptor gamma (Homo sapiens), P37231; PPARgamma-SRC-1 coactivator recruitment biochemical assay; activation, % at 8 µM; actives 0.41% (n = 200,000); AID 631, 2007; in the data active = activation above about 19%;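 note: 0% = DMSO and 100% = reference agonist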
# Target sequence (P37231 whole entry, looked up): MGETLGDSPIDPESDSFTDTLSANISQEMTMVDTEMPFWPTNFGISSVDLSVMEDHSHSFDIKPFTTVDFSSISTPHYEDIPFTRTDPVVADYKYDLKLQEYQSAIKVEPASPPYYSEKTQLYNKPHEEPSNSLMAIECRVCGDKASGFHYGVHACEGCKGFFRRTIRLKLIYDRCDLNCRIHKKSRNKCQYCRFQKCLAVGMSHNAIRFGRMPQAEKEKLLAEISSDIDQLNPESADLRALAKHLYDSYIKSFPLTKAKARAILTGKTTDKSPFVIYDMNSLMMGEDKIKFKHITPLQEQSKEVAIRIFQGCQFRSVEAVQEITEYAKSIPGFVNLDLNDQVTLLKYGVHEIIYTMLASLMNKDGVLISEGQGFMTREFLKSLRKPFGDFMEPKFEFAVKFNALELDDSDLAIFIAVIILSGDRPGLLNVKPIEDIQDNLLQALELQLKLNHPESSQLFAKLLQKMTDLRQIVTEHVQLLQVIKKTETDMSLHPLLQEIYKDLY
# SRC3 TRFRET art: TR-FRET detection interference compounds, artefact control for PPARgamma SRC-3 recruitment agonists, biochemical, TR-FRET ratio. actives 0.39% (n = 99,000). TR-FRET artefact counter-screen, PPARgamma/SRC-3 format; active compounds read high. AID 1048, 2008. TR-FRET ratio at 8 µM
# PPARg SRC-2 ag: agonists of PPARg-SRC-2 recruitment, primary screen, biochemical, HTS; Peroxisome proliferator-activated receptor gamma (Homo sapiens), P37231; PPARgamma LBD-SRC-2 recruitment; activation, % at 8 µM; actives 0.34% (n = 200,000); AID 1032, 2008; in the data active = activation above about 22%;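 note: 0% = vehicle and 100% = reference agonist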
# PPARg SRC-3 ag: PPARgamma agonists recruiting SRC-3 coactivator, primary screen, biochemical | actives 0.26% (n = 200,000) | AID 731, 2007 | Peroxisome proliferator-activated receptor gamma (Homo sapiens), P37231 | biochemical PPARgamma/SRC-3 coactivator recruitment assay | activation, % at 8 µM; in the data active = activation above about 23%;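 note: 0% = DMSO and 100% = reference agonist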
# SRC1 TRFRET art: TR-FRET detection interference compounds, primary screen, artefact control for PPARgamma SRC-1 recruitment agonists, biochemical, TR-FRET emission ratio. TR-FRET detection artefact counter-screen; active compounds read high. TR-FRET ratio at 8 µM. actives 0.34% (n = 99,000); in the data active = TR-FRET ratio above about 2300
# SRC2 TRFRET art: TR-FRET signal artefacts, primary screen, artefact control for PPARgamma SRC-2 agonist project, biochemical | TR-FRET artefact counter-screen; active compounds read high | TR-FRET ratio at 8 µM | actives 0.4% (n = 200,000)
# Numbers without * were called inactive; . = no result given. Shown are actives, neighbours in structure and some others; about 0.9% of the full set was active somewhere. Cut-off read from the data, not from the text of the source, unless noted: active = TR-FRET ratio above about 2000; inactive = the rest.
SMILES,PPARg SRC1 recr,SRC3 TRFRET art,PPARg SRC-2 ag,PPARg SRC-3 ag,SRC1 TRFRET art,SRC2 TRFRET art
COc1ccc(Nc2ccc(Nc3ccc(OC)cc3)nn2)cc1,13,1723,18,14,2360*,1769
COc1ccc(C(C(=O)NC2CCCC2)N(C(=O)c2snc(-c3ccc(F)cc3)c2N)c2ccc(OC)cc2)cc1 (stereo not drawn),16,.,15,17,.,2223*
O=C(COC(=O)c1ccccc1C(=O)c1ccccc1)NCCc1ccccc1,21*,1639,5,6,1888,1651
CCN(CC)C(=O)c1cn(-c2ccccc2)nc1-c1ccc2c(c1)OCCO2,9,1746,5,6,1844,1980*
Cc1ccc(/C=N/N2CCN(c3ccc(Cl)cc3)CC2)o1,11,.,1,-4,.,1514
Cc1ccc(S(=O)(=O)NCC(=O)N(CC(=O)NCC2CCCO2)Cc2ccco2)cc1 (stereo not drawn),4,1703,5,0,1754,1674
Cc1occc1C(=O)Nc1nnc(-c2cccs2)s1,2,1773,9,5,1654,1821
CCCc1[nH]nc2c1C(c1ccc(OCCN3CCOCC3)c(OC)c1)C(C#N)=C(N)O2 (stereo not drawn),5,1561,2,-1,1811,1424
CC(C)CCN1CCN(Cc2ccc(Oc3ncccn3)cc2)CC1CCO (stereo not drawn),-1,1525,3,-3,1614,1741
Cc1ccc(-c2cc(C(=O)NCc3cnn(C)c3C)c3cc(Br)ccc3n2)cc1,14,.,19,22,.,2130*
C=CCn1c(=O)c2ccccc2n2c(SCC(=O)c3ccccc3)nnc12,8,.,1,27*,.,1556
CC[n+]1ccccc1/C=C/c1ccc(N(C)C)cc1,-3,1475,6,5,2025,1570
COc1ccc(C(=O)C2CCCN(Cc3ccc(C#CCCO)cc3)C2)cc1F (stereo not drawn),-2,1597,-2,0,1701,1364
CCC(=O)NC(Nc1sc2c(c1C(=O)OC)CCCC2)(C(F)(F)F)C(F)(F)F,-3,.,0,-2,.,1419
Cc1ccc(C(=O)OC2OC(=O)C(Cl)=C2N2CCOCC2)cc1 (stereo not drawn),11,1729,7,-1,1756,1475
CCN1/C(=C\C(=S)Nc2ccccc2)Sc2ccccc21,1,3725*,-10,6,3876*,2548*
O=C(CCN1C(=O)c2ccccc2C1=O)Nc1ccc(-c2nc3ccccc3o2)cc1,19*,.,-4,-15,.,1271
O=C(Nc1ccccn1)c1cc(-c2cccc(Cl)c2)nc2ccccc12,14,2298*,5,2,2351*,1804
CN(Cc1ccc2nonc2c1)Cc1nc(CC2CC2)no1,0,1345,-1,-1,1551,1649
O=C(CN1C(=O)c2ccccc2C1=O)Nc1ccc(-c2nc3ccccc3o2)cc1,-1,.,15,13,.,1612
N#Cc1c(-c2ccccc2)cc(-c2ccccc2)nc1SCc1nnc(-c2ccccc2)o1,86*,.,4,-4,.,1373
COc1ccc(C2=NN(c3nc(-c4ccccc4)c(CC(=O)O)s3)C(c3ccco3)C2)cc1 (stereo not drawn),7,2153*,1,14,2061,1644
Clc1cccc(CN2CCN(Cc3nc(CCc4ccccc4)no3)CC2)c1,4,1528,8,1,1924,1619
O=C(CSc1nnc(C2CC2)n1Cc1ccco1)NCC(F)(F)F,2,1469,4,0,2315*,1660
O=C(c1ccccc1)c1ccc2nc(-c3ccc(NC(=O)c4ccccc4Br)cc3)[nH]c2c1,9,.,-1,8,.,2003*
SMILES,PPARg SRC1 recr,SRC3 TRFRET art,PPARg SRC-2 ag,PPARg SRC-3 ag,SRC1 TRFRET art,SRC2 TRFRET art
CCc1ccc2oc(C(=O)Nc3ccc(S(N)(=O)=O)cc3)c(C)c2c1,1,1772,8,3,2324*,1875
N#Cc1cc2c(nc1SCc1cccc(Cl)c1)CCCCC2,18,.,17,-2,.,1696
COC(=O)CSc1nccc(C)n1,2,1464,-4,-2,1742,1451
Cc1c(C(=O)NCCCN2CCOCC2)oc2c1C1(CCC2)SCCS1,-4,1609,-6,2,1801,1568
COc1cccc(CN2CCN(Cc3ccc(O)cc3)CC2CCO)c1 (stereo not drawn),-8,1476,-3,-1,1701,1373
Cc1ccccc1NC(=O)c1c(C)nc(SCC(=O)OCc2ccccc2)c(C#N)c1-c1ccc(F)cc1,1,1628,-2,-5,1564,1588
COc1ccccc1NC(=O)c1ccc(-n2cncn2)nc1,-5,1488,0,-4,1830,1534
CCOc1ccc(CCNC(=O)Cn2cccc2C(=O)c2ccccc2C)cc1OCC,-1,1661,14,4,1985,1715
Cc1cccc(CN2CCN(CC(=O)NCCCN3CCN(c4ccc(F)cc4)CC3)C2=O)c1,2,.,15,5,.,1486
Fc1ccc(C2CC(c3cccs3)=NN2C(=S)Nc2ccccc2)cc1 (stereo not drawn),10,1821,14,4,2336*,1687
Cc1cc(C)nc(SCc2cnc(C)nc2N)n1,-6,1583,3,-6,1818,1759
CN(CP(=O)(O)CN(C)S(C)(=O)=O)S(C)(=O)=O,21*,.,1,4,.,1670
CC1(CCC#N)N=C(SCCC#N)N(c2ccccc2)C1=O (stereo not drawn),2,.,8,2,.,1990*
COc1ccc(C2N(c3ccccc3)CCN2c2ccccc2)cc1O,9,1658,2,6,1834,1608
O=S(=O)(/C=C/c1ccccc1)N1CCN(c2nc(-c3cccnc3)nc3ccccc23)CC1,5,2270*,7,7,2657*,1899
COC(=O)c1cccc(NC(=O)/C=C/c2ccc([N+](=O)[O-])cc2)c1,8,2126*,-1,0,1916,1720
Cc1cccn2cc(-c3c[nH]c4ccccc34)nc12,16,1746,0,6,2206,1734
COc1cc(C#N)ccc1OCC(=O)Nc1cccc(S(=O)(=O)N2CCCC2)c1,0,1470,0,-2,1688,1558
O=C1c2cccc(OCC(=O)N3CCCc4ccccc43)c2CCN1Cc1ccc(Br)cc1,1,1560,-7,-6,1638,1367
O=C(C1CCCN(S(=O)(=O)c2ccc(F)cc2)C1)N(Cc1cccs1)C1CC1 (stereo not drawn),7,1816,12,2,2408*,1524
COc1ccccc1NC(=O)C1=C(C)NC(=O)NC1c1cc(C)cs1 (stereo not drawn),3,1689,-1,1,1892,1649
C=CCn1c(=NC(=O)c2cc(-c3cccs3)nc3ccccc23)sc2cc(S(N)(=O)=O)ccc21,7,2319*,4,3,1639,1739
